This note sets out measurements from PubChem BioAssay (Tox21).

Where “and” joins values, the source holds several entries; their conditions need not be identical. Equal values may be shown once. Inconclusive results are not listed. A number with no mark means an inactive call. Calls of active or inactive are those of the source. Calls come from the whole dose curve; as a rule, active = well fitted activation curve with a large enough effect in the repeat runs; inconclusive = weak or mixed curves; inactive = no such curve, though single readings can be large or run the other way.
% is set by controls: 0 for no effect and ±100 for the full control effect; potency is the fitted concentration of half-maximal effect.

This assay deals with Nuclear receptor subfamily 1 group I member 2 (Rattus norvegicus) (UniProt Q9R1A7). As to the kind of experiment: Rat pregnane X receptor (rPXR) activation by small molecules, qHTS assay (AID 1346983). Note: nearly all actives have a fitted effect of over 20% in size. Particulars: rPXR luciferase reporter cells, One-Glo luminescence, 24 h; max activation: hits give high values. From the text: National Center for Advancing Translational Sciences [NCATS] NIH Chemical Genomics Center [NCGC] U.S. Environmental Protection Agency [EPA] National Institutes of Environmental Health Sciences [NIEHS] National Toxicology Program [NTP] Assay overview: The Pregnane X receptor (PXR), a ligand activated nuclear receptor plays a critical role in the regulation of genes involved in drug metabolism and transporters. PXR binds xenobiotics and when compounds interact with PXR produces enhanced expression of CYP3A genes. In humans PXR activation and CYP3A4 induction can be problematic due to their interactions with co-medicated drugs and decrease their efficacy or increase their own metabolism. However, there are known species-specific differences with regard to PXR activation that should be taken into account when animal PXR data are extrapolated to humans. A cell based rat PXR (rPXR) assay (developed by Puracyp, Inc., CA) was used to assess the activation of rPXR.
Sequence of Nuclear receptor subfamily 1 group I member 2 (Rattus norvegicus) (Q9R1A7 whole entry, looked up): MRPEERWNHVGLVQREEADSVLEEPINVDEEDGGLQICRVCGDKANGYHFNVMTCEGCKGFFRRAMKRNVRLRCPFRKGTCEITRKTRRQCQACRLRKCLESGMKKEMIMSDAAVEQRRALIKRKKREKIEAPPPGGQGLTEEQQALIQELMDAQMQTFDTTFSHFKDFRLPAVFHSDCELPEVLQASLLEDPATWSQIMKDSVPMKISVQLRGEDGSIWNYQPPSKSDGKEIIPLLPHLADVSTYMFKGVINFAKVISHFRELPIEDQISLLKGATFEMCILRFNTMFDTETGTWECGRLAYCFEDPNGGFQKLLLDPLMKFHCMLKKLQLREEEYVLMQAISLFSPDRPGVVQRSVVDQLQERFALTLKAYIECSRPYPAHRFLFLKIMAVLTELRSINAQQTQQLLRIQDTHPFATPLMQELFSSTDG
Assay Protocol Summary: rPXR cells were dispensed at 2,000 per well in 5uL of assay medium into white, solid-bottom 1536-well plates using a Multidrop Combi dispenser (Thermo Scientific). The assay plates were incubated at 37 C for 5hr before transferring 23 nL of test compounds dissolved in DMSO and positive control via Pintool station (Wako). The assay plates were incubated at 37 C for 24 hr. Then 5ul One-Glo assay reagent (Promega) was added to each plate by a Flying Reagent Dispenser (FRD, Aurora Discovery) and following 30 min incubation at room temperature, luciferase activity was quantified on a ViewLux plate reader (Perkin Elmer).
On to `CN1CCN(C2=Nc3cc(F)ccc3Cc3ccccc32)CC1`, for which the max activation is 2.35%.
Still for that read-out and setting: to `Cc1cccc(C)c1NC(=O)CN1CCCCCC1` belongs -0.265%; to `CCN(CCCc1ccccc1)CCCc1ccccc1`, -0.276%.
On the same count and under the same terms, the value for `C[C@@H]1CN(c2c(F)c(F)c3c(=O)c(C(=O)O)cn(C4CC4)c3c2F)C[C@H](C)N1` was -2.98%; that for `CCN(CC)CC1CCCCN1CC(=O)N1c2ccccc2C(=O)Nc2cccnc21` (stereo not given) was -0.899%.
On to `CS(=O)(=O)c1ccc([C@@H](O)[C@@H](CF)NC(=O)C(Cl)Cl)cc1`, for which the max activation is -1.93%.
For the molecule `CC(=O)Oc1cc(C(C)C)c(OCCN(C)C)cc1C`, the max activation is -1.16%.
Same read-out and setting: to `Cc1ccsc1C(=CCCN1CCC[C@@H](C(=O)O)C1)c1sccc1C` belongs 2.87%; to `Cc1ncc(CO)c(CN)c1O`, -1.2%.
On the same count and under the same terms, to `CCCCN1C[C@H](O)[C@@H](O)[C@H](O)[C@H]1CO` belongs -1.78%; to `C=CC(C)(O)CC/C=C(\C)CCC=C(C)C` (stereo not given), 3.74%.
Still for that read-out and setting: the value for `NCCC(O)(P(=O)(O)O)P(=O)(O)O` was -0.383%.
Consider `CN1CCN(c2c(F)cc3c(=O)c(C(=O)O)cn(CCF)c3c2F)CC1`, for which the max activation is -0.524%.
The same measure, in the same setting: the value for `Cc1nnc(SCC2=C(C(=O)O)N3C(=O)[C@@H](NC(=O)Cn4cnnn4)[C@H]3SC2)s1` was -4.1%; that for `COc1ccccc1OCC(O)COC(N)=O` (stereo not given) was 0.101%.
Still for that read-out and setting: the value for `CC1(C)S[C@@H]2[C@H](NC(=O)C(C(=O)O)c3ccccc3)C(=O)N2[C@H]1C(=O)O` (stereo not given in full) was 0.938%; that for `CCCCCCCCCCCCCCCCOP(=O)([O-])OCC[N+](C)(C)C` was 0.239%.
On the same count and under the same terms, the value for `CCc1nnc(NS(=O)(=O)c2ccc(N)cc2)s1` was -2.73%.
Regarding `CN1C(=O)CC(c2ccccc2)C1=O` (stereo not given), the max activation was -2.73%.
Same read-out and setting: to `CN1CCN(C2=Nc3ccccc3Oc3ccc(Cl)cc32)CC1` belongs -1.38%.
The same measure, in the same setting: to `C=CCc1cc(OC)c(O)c(C(=O)NCCO)c1` belongs -0.885%.
On to `CC1(C)O[C@@H]2C[C@H]3[C@@H]4CCC5=CC(=O)CC[C@]5(C)[C@@]4(F)[C@@H](O)C[C@]3(C)[C@]2(C(=O)CCl)O1`, for which the Potency is 1000 nM (active).
`CC(C)O`: the max activation is -2.1%.
On the same count and under the same terms, the value for `CCCCOc1cc(C(=O)NCCN(CC)CC)c2ccccc2n1` was -1.11%; that for `CCN(CC)CCOc1ccc(Cc2ccccc2)cc1` was -17.9%; that for `CCCNC(C)C(=O)Nc1c(C)csc1C(=O)OC` (stereo not given) was -1.55%.
The same measure, in the same setting: to `CCN1CC(CCN2CCOCC2)C(c2ccccc2)(c2ccccc2)C1=O` (stereo not given) belongs 9.94%.
Consider `C[C@]12CCC(=O)C=C1CC[C@@H]1[C@@H]2CC[C@@]2(C)[C@H]1CC[C@]2(O)C(=O)CO`, for which the max activation was 14.2%.
Regarding `O=C(O)[C@@H]1CSCN1`, the max activation is 0.44%.
As to `CCN(CC)CCNC(=O)COc1ccc(Cl)cc1`, the max activation was -3.06%.
On the same count and under the same terms, to `Cc1cc2c(s1)Nc1ccccc1N=C2N1CCN(C)CC1` belongs -3.7%; to `CCOC(=O)c1ccccc1O`, -7.66%.
The same measure, in the same setting: the value for `COc1ccc(S(=O)(=O)Nc2nnc(CC(C)C)s2)cc1` was -1.31% and -1.74%.
The same measure, in the same setting: to `CC(C)C1=CC2=CC[C@@H]3[C@](C)(CCC[C@@]3(C)C(=O)O)[C@H]2CC1` belongs -2.9%; to `CCC(=O)Nc1ccc(O)cc1`, -1.74%.
As to `CCc1cc(Cl)c(OC)c(C(=O)NC[C@@H]2CCCN2CC)c1O`, the max activation is -0.901%.
Still for that read-out and setting: to `Oc1ccccc1C=NCc1ccccc1` belongs -0.218%; to `CC(=O)N(CC(O)CN(C(C)=O)c1c(I)c(C(=O)NCC(O)CO)c(I)c(C(=O)NCC(O)CO)c1I)c1c(I)c(C(=O)NCC(O)CO)c(I)c(C(=O)NCC(O)CO)c1I` (stereo not given), -0.58%.
Consider `COc1ccccc1N1CCN(CCCNc2cc(=O)n(C)c(=O)n2C)CC1`, for which the max activation is -1.3%.
Still for that read-out and setting: the value for `c1ccc(CN(CC2=NCCN2)c2ccccc2)cc1` was -0.824%.
